This is an account of results in PubChem BioAssay.

Calls of active or inactive are those of the source.

The target in one experiment is Albumin (Bos taurus) (UniProt P02769). In words: bovine serum albumin binders on microarray, profiling panel, artefact control for SMM control protein annotation, biochemical, small-molecule microarray, Alexa647 label, 635/667 nm fluorescence (AID 1118).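 Also: score merges 667 nm emission intensity and signal-to-noise per printed compound spot.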 The following applies: BSA-A647 binding, fluorescence 635 nm, higher = more signal.
Chain of Albumin (Bos taurus) (P02769 whole entry, looked up): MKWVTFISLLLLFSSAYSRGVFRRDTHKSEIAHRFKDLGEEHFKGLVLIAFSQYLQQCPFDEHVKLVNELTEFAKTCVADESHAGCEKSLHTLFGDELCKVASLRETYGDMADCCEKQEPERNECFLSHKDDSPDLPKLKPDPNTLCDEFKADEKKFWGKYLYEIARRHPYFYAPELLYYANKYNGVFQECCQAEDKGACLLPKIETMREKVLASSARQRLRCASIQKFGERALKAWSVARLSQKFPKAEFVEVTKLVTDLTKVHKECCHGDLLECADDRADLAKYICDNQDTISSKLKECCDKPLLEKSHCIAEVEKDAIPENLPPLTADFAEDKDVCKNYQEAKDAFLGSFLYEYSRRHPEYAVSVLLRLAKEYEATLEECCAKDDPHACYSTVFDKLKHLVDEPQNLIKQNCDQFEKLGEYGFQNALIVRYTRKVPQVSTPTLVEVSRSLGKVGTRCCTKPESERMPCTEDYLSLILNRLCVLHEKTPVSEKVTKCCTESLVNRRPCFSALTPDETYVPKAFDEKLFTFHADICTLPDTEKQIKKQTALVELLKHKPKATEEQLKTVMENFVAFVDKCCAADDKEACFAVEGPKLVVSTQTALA
Experiment [1] is described as follows: small-molecule microarray binders of probe aXIP, primary screen, biochemical, NeuroSMM set, 635/667 nm fluorescence (AID 1119).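 Also: probe is the protein aXip251-270 applied at 1 µg/mL to compound-printed slides; binding of probe to printed compounds measured as 667 nm fluorescence plus signal to noise.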 The following applies: higher = more signal, called active from +8 up or from −8 down.
A short description of experiment [2]: small-molecule binders of probe aNOTCH3, primary screen, biochemical, small-molecule microarray, 635/667 nm fluorescence (AID 1120).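 Also: probe is a biotin-tagged antibody raised against NOTCH3 rather than NOTCH3 protein; score merges spot fluorescence near 667 nm with spot signal to noise.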 The following applies: higher = more signal.
Experiment [3] is described as follows: small-molecule binders of probe aNOTCH2, primary screen, biochemical, small-molecule microarray, 635/667 nm fluorescence (AID 1121).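 Also: score merges feature fluorescence read at 667 nm with its signal to noise.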 As to conditions: higher = more signal.
For experiment [4], the target named is Carbonic anhydrase 2 (Homo sapiens) (UniProt P00918). In words: CAII small-molecule binders, profiling panel, biochemical, small-molecule microarray, Alexa647-labelled CAII (AID 1122). As to conditions: CAII-A647 binding fluorescence, higher = more signal.
Experiment [5] is described as follows: COS7 lysate on small-molecule microarray, probe aHis, 635 nm (AID 1123).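 Also: z-score combines 667nm fluorescence intensity with signal-to-noise per printed compound spot.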 The following applies: COS7 cell lysate, fluorescence, higher = more signal.
Experiment [6] is described as follows: compound binding in COS7 lysate, probe aLAP1, primary screen, cell lysate, small-molecule microarray (AID 1124).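 Also: lysate comes from COS7 cells expressing LAP1 and is applied at 0.3 µg/mL; score merges spot fluorescence near 667 nm with signal-to-noise over triplicate slides.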 As to conditions: probe aLAP1, fluorescence, higher = more signal.
The next experiment deals with Sam68 (KHDRBS1). The experiment can be described thus: Sam68 small-molecule binders, primary screen, biochemical, small-molecule microarray, 635 nm fluorescence (AID 1125).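 Also: score merges 667 nm channel intensity with signal to noise over triplicate slides.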 The following applies: small-molecule microarray binding, higher = more signal.
Experiment [7] concerns Chordin-like protein 2 (CHRDL2). The experiment can be described thus: CHRDL2 small-molecule binders, primary screen, biochemical, small-molecule microarray, 635 nm fluorescence (AID 1126).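 Also: printed compound slides probed with Chrdl2 protein at 4 µg/mL for 1 h at 4 C; score merges 667 nm emission intensity with signal to noise over three replicate slides.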 As to conditions: small-molecule microarray binding, fluorescence 635 nm; higher = more signal.
Experiment [8] deals with Concanavalin-A (Canavalia ensiformis) (UniProt P02866). In words: ConA small-molecule binders, primary screen, artefact control for SMM control protein annotation, biochemical, small-molecule microarray, Alexa647 label, 635 nm (AID 1127).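 Also: z combines 667 nm emission intensity with signal-to-noise across three replicate slides.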 As to conditions: ConA-A647 binding fluorescence, higher = more signal.
Chain of Concanavalin-A (Canavalia ensiformis) (P02866 whole entry, looked up): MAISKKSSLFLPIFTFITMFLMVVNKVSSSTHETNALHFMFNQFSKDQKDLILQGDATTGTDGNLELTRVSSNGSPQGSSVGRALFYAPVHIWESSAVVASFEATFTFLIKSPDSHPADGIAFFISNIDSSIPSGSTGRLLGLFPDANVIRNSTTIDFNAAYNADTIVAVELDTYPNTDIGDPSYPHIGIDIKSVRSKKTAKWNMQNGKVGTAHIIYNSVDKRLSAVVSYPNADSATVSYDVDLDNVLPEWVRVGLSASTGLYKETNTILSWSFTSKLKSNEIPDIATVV
Experiment [9] is described as follows: anti-His antibody binders, primary screen, artefact control for SMM control protein annotation, biochemical, small-molecule microarray, 635 nm fluorescence (AID 1128).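 Also: score merges feature fluorescence with signal-to-noise for each printed compound spot.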 The following applies: anti-His Alexa647 antibody binding, higher = more signal.
Experiment [10] has as its system Human papillomavirus type 1a E7 protein (residues 1-88). The experiment can be described thus: HPV1a E7 small-molecule binders, primary screen, biochemical, small-molecule microarray, residues 1-88, 635 nm (AID 1129). As to conditions: small-molecule microarray binding, fluorescence 635 nm; higher = more signal.
Experiment [11] deals with Focal adhesion kinase 1 (Homo sapiens) (UniProt Q05397). The experiment can be described thus: small-molecule microarray binders of FAK, primary screen, biochemical, 635/667 nm fluorescence, BSA, DTT (AID 1130).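 Also: composite of spot emission at 667 nm and signal to noise over triplicate slides.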 As to conditions: PTK2 binding, 635 nm fluorescence, higher = more signal.
Chain of Focal adhesion kinase 1 (Homo sapiens) (Q05397 whole entry, looked up): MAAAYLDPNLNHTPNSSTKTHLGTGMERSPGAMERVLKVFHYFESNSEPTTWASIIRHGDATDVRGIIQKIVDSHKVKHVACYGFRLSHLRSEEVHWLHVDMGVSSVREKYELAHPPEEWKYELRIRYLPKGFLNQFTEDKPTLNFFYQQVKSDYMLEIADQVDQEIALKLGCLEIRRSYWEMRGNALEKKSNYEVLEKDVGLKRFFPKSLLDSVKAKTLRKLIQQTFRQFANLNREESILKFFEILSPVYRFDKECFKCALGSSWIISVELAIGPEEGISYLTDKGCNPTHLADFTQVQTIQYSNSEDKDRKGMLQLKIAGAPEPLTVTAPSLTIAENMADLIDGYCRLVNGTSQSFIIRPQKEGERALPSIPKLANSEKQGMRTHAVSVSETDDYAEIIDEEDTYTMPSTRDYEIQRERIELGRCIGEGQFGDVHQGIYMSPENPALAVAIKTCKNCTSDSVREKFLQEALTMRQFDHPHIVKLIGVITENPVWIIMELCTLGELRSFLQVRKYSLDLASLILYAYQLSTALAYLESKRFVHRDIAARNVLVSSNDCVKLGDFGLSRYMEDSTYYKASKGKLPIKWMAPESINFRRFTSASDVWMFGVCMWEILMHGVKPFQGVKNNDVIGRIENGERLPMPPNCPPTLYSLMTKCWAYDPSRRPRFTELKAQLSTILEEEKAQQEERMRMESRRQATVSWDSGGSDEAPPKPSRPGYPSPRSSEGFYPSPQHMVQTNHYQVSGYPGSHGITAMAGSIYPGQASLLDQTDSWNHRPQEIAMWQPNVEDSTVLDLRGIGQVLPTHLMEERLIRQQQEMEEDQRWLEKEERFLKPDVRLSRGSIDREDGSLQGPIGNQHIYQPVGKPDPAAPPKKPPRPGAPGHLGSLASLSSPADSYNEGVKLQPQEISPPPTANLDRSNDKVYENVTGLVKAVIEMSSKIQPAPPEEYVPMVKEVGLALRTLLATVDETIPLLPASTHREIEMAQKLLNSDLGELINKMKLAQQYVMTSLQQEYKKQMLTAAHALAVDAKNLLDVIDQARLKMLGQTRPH
Experiment [12] concerns Fibrinogen (Alexa647-labelled). In words: fibrinogen binders on compound microarrays, profiling panel, artefact control for SMM control-protein annotation, biochemical, small-molecule microarray, 635/667 nm fluorescence (AID 1131).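 Also: z-score merges 667 nm fluorescence with per-spot signal-to-noise over triplicate slides.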 The following applies: fibrinogen-A647 binding fluorescence, higher = more signal.
Experiment [13] addresses Follistatin (Homo sapiens) (UniProt P19883). In words: follistatin binders on small-molecule microarrays, primary screen, biochemical, small-molecule microarray, 635/667 nm fluorescence (AID 1132). The following applies: FST binding, 635 nm fluorescence, higher = more signal.
Experiment [14] has as its target Fibroblast growth factor 2 (Homo sapiens) (UniProt P09038). In words: FGF2 binders on small-molecule microarrays, primary screen, biochemical, small-molecule microarray, 635/667 nm fluorescence (AID 1133). As to conditions: small-molecule microarray binding, FGF2, fluorescence 635/667; higher = more signal.
The nature of experiment [15]: mitochondrial membrane potential change in A549 cells, profiling panel, cell-based, JC-1 fluorescence, basal, 24 h, 100 nL (AID 1138).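 Also: A549 lung adenocarcinoma cells under basal conditions with no added stimulus; test concentration not given here.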 As to conditions: higher = more signal.
The subject of the next experiment is Lefty1. The experiment can be described thus: Lefty1 binders on small-molecule microarrays, primary screen, biochemical, small-molecule microarray, 635/667 nm fluorescence (AID 1139). The following applies: small-molecule microarray binding, fluorescence 635/667; higher = more signal.
The test system of experiment [16] is wheat germ agglutinin (Triticum aestivum), Alexa647-labelled. The experiment can be described thus: wheat germ agglutinin binders on compound microarrays, profiling panel, artefact control for SMM control-protein annotation, biochemical, small-molecule microarray, 635/667 nm fluorescence (AID 1140).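 Also: score merges 667 nm feature emission with signal to noise over triplicate slides.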 As to conditions: WGA-A647 binding, 635 nm fluorescence, higher = more signal.

Experiment [17] addresses Luciferin 4-monooxygenase (Photinus pyralis) (UniProt P08659). In words: firefly luciferase enzyme inhibitors, primary screen, biochemical, luminescence, purified enzyme, 2006 set (AID 1141).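 Also: cell-free assay with purified firefly luciferase at 100 ng per well in PBS; test concentration not given here.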 The following applies: SteadyGlo luminescence, 30 min, higher = more signal, called active from +8 up or from −8 down.

Chain of Fibroblast growth factor 2 (Homo sapiens) (P09038 whole entry, looked up): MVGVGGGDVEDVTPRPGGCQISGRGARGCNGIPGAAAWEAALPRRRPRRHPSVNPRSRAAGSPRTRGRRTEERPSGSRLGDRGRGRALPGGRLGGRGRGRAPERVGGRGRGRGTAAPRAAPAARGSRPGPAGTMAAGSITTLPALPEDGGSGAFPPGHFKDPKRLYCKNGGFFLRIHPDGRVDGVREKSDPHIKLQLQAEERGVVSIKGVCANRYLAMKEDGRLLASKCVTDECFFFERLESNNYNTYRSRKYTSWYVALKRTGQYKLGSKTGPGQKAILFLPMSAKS
Chain of Luciferin 4-monooxygenase (Photinus pyralis) (P08659 whole entry, looked up): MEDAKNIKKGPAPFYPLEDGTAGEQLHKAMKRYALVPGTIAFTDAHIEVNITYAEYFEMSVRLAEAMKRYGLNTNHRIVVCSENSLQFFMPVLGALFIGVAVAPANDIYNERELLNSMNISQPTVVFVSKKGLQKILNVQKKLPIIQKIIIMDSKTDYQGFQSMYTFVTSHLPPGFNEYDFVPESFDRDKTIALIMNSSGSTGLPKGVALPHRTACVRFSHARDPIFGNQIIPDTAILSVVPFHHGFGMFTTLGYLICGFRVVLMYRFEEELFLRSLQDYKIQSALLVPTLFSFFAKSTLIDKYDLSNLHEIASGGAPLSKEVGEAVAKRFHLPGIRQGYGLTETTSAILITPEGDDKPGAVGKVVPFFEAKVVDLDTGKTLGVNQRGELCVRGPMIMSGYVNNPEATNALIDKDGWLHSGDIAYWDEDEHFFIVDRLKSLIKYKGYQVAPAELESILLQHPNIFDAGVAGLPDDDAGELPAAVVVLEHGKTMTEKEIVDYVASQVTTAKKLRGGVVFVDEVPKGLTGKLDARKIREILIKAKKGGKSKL
Chain of Follistatin (Homo sapiens) (P19883 whole entry, looked up): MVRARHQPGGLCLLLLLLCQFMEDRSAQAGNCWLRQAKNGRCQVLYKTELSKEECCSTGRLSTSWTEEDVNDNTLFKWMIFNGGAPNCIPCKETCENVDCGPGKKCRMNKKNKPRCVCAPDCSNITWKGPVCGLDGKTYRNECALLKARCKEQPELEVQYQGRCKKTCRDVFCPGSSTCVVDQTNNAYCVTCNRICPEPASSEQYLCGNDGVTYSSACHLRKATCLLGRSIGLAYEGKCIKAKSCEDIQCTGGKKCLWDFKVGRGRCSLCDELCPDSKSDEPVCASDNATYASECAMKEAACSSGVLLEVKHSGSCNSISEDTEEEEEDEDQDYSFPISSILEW

`CN1C(=O)C2C=CC(C(O)c3cccc4ccccc34)N(N3CCCCC3)C2C1=O` (stereo not given): the composite z-score with Albumin (Bos taurus) was determined as 0.918; in [2], 0.246; in experiment [3] it was 0.0502; in [4], 0.586; in experiment [5], 2.75; in experiment [6], 0.59. The composite z-score in the experiment on Sam68 (KHDRBS1) was 1.31; in experiment [7], -0.227; in [8], 1.17; in experiment [9] it was 2.11; in experiment [10], 1.15; in experiment [11], 0.127. Further, the composite z-score in [12] was 0.853; in [13] it was 1.23; in experiment [14], 0.225; with Lefty1 it was 0.789; in experiment [16], 1.3. In addition, the composite Z-score in experiment [1] was 0.353 (inactive). The z-score is -0.0645 in experiment [15] and -0.848 (inactive) in experiment [17].
Regarding `NC(=O)NCC#Cc1ccc2c(c1)[C@]1(C(=O)N2)[C@H](C(=O)O)[C@H]2C(=O)O[C@H](c3ccccc3)[C@H](c3ccccc3)N2[C@@H]1c1ccc(OCCO)cc1`, the composite z-score in the experiment with Albumin (Bos taurus) was 0.351; in experiment [2], -0.161; in experiment [3] it was -0.143; in experiment [4], 0.355; in [5], 0.822; in experiment [6], 0.613. The composite z-score with Sam68 (KHDRBS1) came to 1.27; in [7], 0.241; in experiment [8] it was 0.962; in experiment [9] it was 0.894; in experiment [10] it was 0.643; in [11], 0.116. Further, the composite z-score was 0.57 in experiment [12]; 1.18 in experiment [13]; 0.239 in experiment [14]; 0.183 in the experiment on Lefty1; 0.553 in experiment [16]. For the same compound, in [1], the composite Z-score was -0.131 (inactive). Besides, the values for the z-score in [15] and in experiment [17] were -0.765 and -2.23 (inactive), respectively.
For `COCCOC(=O)N1C(=O)[C@@]2(c3cc(C#CC4=CCCCC4)ccc31)[C@H](c1ccccc1OCCO)N1[C@H](c3ccccc3)[C@H](c3ccccc3)OC(=O)[C@H]1[C@@H]2C(=O)Nc1nc2ccccc2s1`, the composite z-score is 0.526 with Albumin (Bos taurus); 0.158 in experiment [2]; -0.0047 in experiment [3]; 0.236 in experiment [4]; 1.06 in experiment [5]; -0.375 in experiment [6]. Besides, the composite z-score with Sam68 (KHDRBS1) was 1.32; in [7] it was 0.454; in experiment [8], 1.15; in experiment [9], 1.16; in [10], 0.96; in experiment [11], 0.96. The composite z-score in experiment [12] came to 0.868; in experiment [13], 1.19; in [14], 0.731; in the experiment with Lefty1, 1.09; in experiment [16] it was 0.754. Also, the composite Z-score in [1] was -0.243 (inactive). Moreover, the z-score in experiment [15] was -2.14; in [17], -2.08 (inactive).
In the case of `COCCOC(=O)N1C(=O)[C@@]2(c3cc(C#CCCO)ccc31)[C@H](c1ccccc1OCCO)N1[C@H](c3ccccc3)[C@H](c3ccccc3)OC(=O)[C@H]1[C@@H]2C(=O)Nc1nc2ccccc2s1`, the composite z-score with Albumin (Bos taurus) is 0.802; in [2] it was 0.108; in experiment [3], -0.0352; in [4] it was 0.729; in experiment [5], 2.02; in [6], 0.967. For the same compound, the composite z-score with Sam68 (KHDRBS1) turned out to be 1.29; in experiment [7], 0.0314; in experiment [8], 1.09; in experiment [9] it was 2.09; in experiment [10], 1.2; in [11], 0.771. The composite z-score was determined as 0.733 in [12]; 1.07 in experiment [13]; 0.957 in experiment [14]; 0.932 with Lefty1; 1.24 in experiment [16]. In addition, the composite Z-score in experiment [1] is 0.048 (inactive). Moreover, the values for the z-score in experiment [15] and in experiment [17] were -2.27 and -0.499 (inactive), respectively.
